Source: PubChem
MCF10A rerep: A quantitative high throughput screen for small molecules that induce DNA re-replication in MCF 10a normal breast cells; MCF 10A DNA re-replication, Hoechst nuclear intensity, 48 h; Potency, µM (series often up to 46.1 µM), hits mostly activators; 2.9% of 350,000 active; AID 624296, 2012; also: nearly all actives have a fitted effect of over 50% in size
PTAP TSG101 blk: qHTS Assay for Iinhibitors of HIV-1 Budding by Blocking the Interaction of PTAP/TSG101 | Tumor susceptibility gene 101 protein (Homo sapiens), Q99816 | Fluorescence polarization, FITC-PTAP peptide / Tsg101 binding | Potency, µM (highest dose often 115 µM), hits mostly inhibitors | 340,000 tested, under 10 active | AID 493005, 2010; active = well fitted inhibition curve with a large enough effect in the main read-out, with a control signal flat, not every such curve was filed as active; inconclusive = small, poorly fitted or top-dose-only effect, or effect the other way, or a change in a side signal; inactive = no such curve, though single readings can be large or run the other way
Target sequence (Q99816 whole entry, looked up): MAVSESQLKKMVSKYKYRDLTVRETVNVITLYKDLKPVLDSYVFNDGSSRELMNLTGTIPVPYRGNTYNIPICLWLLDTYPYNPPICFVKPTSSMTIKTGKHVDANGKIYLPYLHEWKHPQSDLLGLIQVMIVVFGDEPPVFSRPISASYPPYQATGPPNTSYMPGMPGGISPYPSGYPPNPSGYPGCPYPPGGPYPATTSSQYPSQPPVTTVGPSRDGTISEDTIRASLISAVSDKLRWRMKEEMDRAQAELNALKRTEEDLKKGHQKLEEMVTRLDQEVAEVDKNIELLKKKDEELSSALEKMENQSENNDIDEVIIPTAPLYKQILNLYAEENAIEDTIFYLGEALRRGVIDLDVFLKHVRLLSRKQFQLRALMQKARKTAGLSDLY
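Steps: Tsg101 binding domain dispensed (10 uM final), compounds pinned in DMSO, FITC-labeled PTAP-motif peptide added (50 nM final); after 20 min binding at room temperature, polarization measured.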
KB-V1 cytotox: qHTS assay for MDR1-selective chemotherapeutics: Primary screen using the drug-selected MDR subline cells KB-V1 | KB-V1 MDR cells viability, CellTiter-Glo, 72 h | Potency, µM (top dose mostly 46.1 µM), actives largely listed as cytotoxic | 3.4% of 400,000 active; also: nearly all actives have a fitted effect of over 60% in size
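KB-V1, DMEM (no phenol red) + 10% FBS; cpd pin-transferred, titration series; 72 h, 37 degrees C; CellTiter-Glo, luminescence. Data normalized, curve-fit.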
SW480 rereplic: A quantitative high throughput screen for small molecules that induce DNA re-replication in SW480 colon adenocarcinoma cells; Potency, µM (doses to about 46.1 µM), actives largely listed as activators; 1.8% of 340,000 active; SW480 DNA re-replication, Hoechst DNA content imaging, 48 h; AID 624297, 2012; also: nearly all actives have a fitted effect of over 55% in size
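Per well, 250 cells were exposed to pinned compound for 48 hr. Nuclear DNA was visualised with Hoechst (40 min, 37 C) and total object intensity recorded by fluorescence scanning.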
KB-3-1 tox: qHTS assay for MDR1-selective chemotherapeutics: Primary screen using the parental adenocarcinoma cell KB-3-1; KB-3-1 viability, CellTiter-Glo ATP luminescence, 72 h; 1.4% of 400,000 active; Potency, µM (doses to about 46.1 µM), most hits filed as cytotoxic; also: nearly all actives have a fitted effect of over 60% in size
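Using CellTiter-Glo luminescence, growth of non-resistant KB-3-1 adenocarcinoma cells is assessed 72 h after pin-tool compound addition at 37 °C. Normalized responses across the concentration series yield fitted curves.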
PINK1 modulator: A Quantitative High throughput Screen to Identify Chemical Modulators of PINK1 Expression. PINK1 immunofluorescence, high-content cytometry, 24 h. Potency, µM (top dose mostly 76.6 µM), usual class: activators. 0.2% of 410,000 active; active = well fitted activation curve with a large enough effect; inconclusive = small, poorly fitted or top-dose-only effect; cell line not stated here; also: nearly all actives have a fitted effect of over 65% in size
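Decision-based qHTS: stable cells, 24 h exposure to five compound concentrations, CCCP as control. Fixed cells stained for PINK1 plus nuclear, mitochondrial and cell markers, cytometer read.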
Hits are given with their value; ! = repeats disagree. Compounds with a hit are over-represented: about 6.8% of the library has one in this group of screens. Unless noted, calls follow the shape of the dose curve; as a rule, active = well fitted curve in the direction sought with a large enough effect; inconclusive = small, poorly fitted or top-dose-only effect, or another doubt; inactive = no such curve, though single readings can be large; an effect the other way counts as inactive or inconclusive.

How did O=C(NCCO)c1cn(C2CCN(Cc3c(F)cccc3Cl)CC2)nn1 do in these assays?
PINK1 modulator: inactive

What do the screens show for `COc1ccc(NC(=O)c2cc3c(s2)CCC(C)C3)cc1S(=O)(=O)N1CCOCC1` (centres undefined)?
MCF10A rerep: inconclusive; PTAP TSG101 blk: inactive; KB-V1 cytotox: 3.7µM; KB-3-1 tox: inactive; PINK1 modulator: inactive

How did N#C/C(=C\C=C\c1ccccc1[N+](=O)[O-])C(=O)NCc1ccccc1 do in these assays?
MCF10A rerep: 3.7µM; PTAP TSG101 blk: inactive; KB-V1 cytotox: inconclusive; SW480 rereplic: 21µM; KB-3-1 tox: 16µM; PINK1 modulator: inactive

What do the screens show for `Cc1c(Br)c(C(=O)NCc2cc3cc(Cl)ccc3[nH]2)nn1C`?
MCF10A rerep: inactive; PTAP TSG101 blk: inactive; KB-V1 cytotox: inactive; SW480 rereplic: inactive; KB-3-1 tox: inactive; PINK1 modulator: inactive

Results for CCNc1ncc2nc(-c3ccc(Cl)cc3)c(=O)n(-c3ccccc3)c2n1 ?
PINK1 modulator: 12.6µM

What do the screens show for `CCc1ccc(CNC(=O)c2ccc(NC(=O)N3CCCCc4ccccc43)cc2)cc1`?
KB-V1 cytotox: inactive; KB-3-1 tox: inactive; PINK1 modulator: inactive

Results for COc1ccc(-n2cnc3sc4c(c3c2=O)CCCC4)cc1 ?
MCF10A rerep: inactive; PTAP TSG101 blk: inactive; KB-V1 cytotox: 16µM; SW480 rereplic: inconclusive; KB-3-1 tox: inactive; PINK1 modulator: inactive

How did COC(=O)C1CCN(C(=O)c2ccc(Cl)c(S(=O)(=O)NCc3cccnc3)c2)CC1 do in these assays?
MCF10A rerep: inactive; PTAP TSG101 blk: inactive; KB-V1 cytotox: inactive; SW480 rereplic: inactive; KB-3-1 tox: inactive; PINK1 modulator: inactive

Results for Cc1cccn2c(=O)c3cc(C(=O)NC4CCCC4)n(C)c3nc12 ?
MCF10A rerep: 13µM; PTAP TSG101 blk: inactive; KB-V1 cytotox: inactive; SW480 rereplic: 4.6µM; KB-3-1 tox: 10µM; PINK1 modulator: inactive

What do the screens show for `CC(C)(C)C(=O)Nc1ccc2nc(SCCOc3ccccc3Cl)sc2c1`?
KB-V1 cytotox: inactive; KB-3-1 tox: inactive; PINK1 modulator: inactive

Results for CCOC(=O)N1CCN(C(=O)CN(c2cccc(C)c2)S(=O)(=O)c2ccccc2)CC1 ?
MCF10A rerep: inactive; PTAP TSG101 blk: inactive; KB-V1 cytotox: 2.9µM; SW480 rereplic: inactive; KB-3-1 tox: inactive; PINK1 modulator: inactive

Results for O=S(=O)(c1ccccc1)N1CCC[C@@]2(CCN(c3cccc(-c4ccccc4)c3)C2)C1 ?
PINK1 modulator: inactive

What do the screens show for `O=C(CCC1CCCCC1=O)c1ccccc1` (centres undefined)?
MCF10A rerep: inactive; PTAP TSG101 blk: inactive; KB-V1 cytotox: inactive; SW480 rereplic: inactive; KB-3-1 tox: inactive; PINK1 modulator: inactive

What do the screens show for `CC1CCCCN1C(=O)c1ccc(OC2CCN(S(=O)(=O)N(C)C)CC2)cc1` (centres undefined)?
MCF10A rerep: inactive; PTAP TSG101 blk: inactive; KB-V1 cytotox: 23µM; SW480 rereplic: inactive; KB-3-1 tox: inactive; PINK1 modulator: inactive

How did CCC(=O)Nc1nc(C)c(-c2csc(Nc3cccc(O)c3)n2)s1 do in these assays?
MCF10A rerep: 20.6µM; PTAP TSG101 blk: inactive; KB-V1 cytotox: inconclusive; SW480 rereplic: inconclusive; KB-3-1 tox: inconclusive; PINK1 modulator: inactive

Results for CCOC(=O)C1(Cc2cccc(OC)c2)CCN(Cc2cc(OC)ccc2OC)CC1 ?
MCF10A rerep: inconclusive; PTAP TSG101 blk: inactive; KB-V1 cytotox: inactive; SW480 rereplic: 23µM; KB-3-1 tox: inactive; PINK1 modulator: inactive

Results for O=C(Nc1ccc(F)c(Cl)c1)Nc1csc2ccccc12 ?
MCF10A rerep: inconclusive; PTAP TSG101 blk: inactive; KB-V1 cytotox: 12µM; SW480 rereplic: inactive; KB-3-1 tox: inconclusive; PINK1 modulator: inconclusive

How did O=C1/C(=C\c2ccccc2)CN(C(=O)CCN2CCCCC2)C/C1=C/c1ccccc1 do in these assays?
MCF10A rerep: inconclusive; PTAP TSG101 blk: inactive; KB-V1 cytotox: inconclusive; SW480 rereplic: inconclusive; KB-3-1 tox: inconclusive; PINK1 modulator: inactive

Results for Cc1cc(S(=O)(=O)Nc2ccc3[nH]c(=O)sc3c2)ccc1F ?
PINK1 modulator: inactive

What do the screens show for `CCc1c(-c2cccc(Cl)c2)ncn1Cc1cccc(-c2ccccc2)c1`?
KB-V1 cytotox: 16µM; KB-3-1 tox: inconclusive

How did CCOC(=O)c1c(CC(C)C)csc1NC=O do in these assays?
MCF10A rerep: inconclusive; PTAP TSG101 blk: inactive; KB-V1 cytotox: 4.6µM; SW480 rereplic: inactive; KB-3-1 tox: 16µM; PINK1 modulator: inactive

What do the screens show for `CCN(CC)S(=O)(=O)c1ccc(C(=O)NC2CC(=O)N(c3ccc4c(c3)OCCO4)C2)cc1` (centres undefined)?
KB-V1 cytotox: inconclusive; KB-3-1 tox: inactive; PINK1 modulator: inactive

How did CC1(c2nnc(-c3ccccc3)o2)CC(c2ccc([N+](=O)[O-])cc2)=NO1 (centres undefined) do in these assays?
MCF10A rerep: inactive; PTAP TSG101 blk: inactive; KB-V1 cytotox: 20.6µM; SW480 rereplic: inactive; KB-3-1 tox: 10.3µM; PINK1 modulator: inactive

How did N=c1sc2ccccc2n1-c1ccccc1 do in these assays?
MCF10A rerep: inconclusive; PTAP TSG101 blk: inactive; KB-V1 cytotox: inconclusive; SW480 rereplic: inconclusive; KB-3-1 tox: inconclusive; PINK1 modulator: inactive

Results for O=C(c1cccc(S(=O)(=O)NCc2ccccc2)c1)N1CCN(c2cccc(C(F)(F)F)c2)CC1 ?
MCF10A rerep: inconclusive; PTAP TSG101 blk: inactive; KB-V1 cytotox: 16.4µM; SW480 rereplic: inconclusive; KB-3-1 tox: inconclusive; PINK1 modulator: inactive

How did COCCCn1c(=N)c(C(=O)NCc2ccc3c(c2)OCO3)cc2c(=O)n3cccc(C)c3nc21 do in these assays?
MCF10A rerep: inactive; PTAP TSG101 blk: inactive; KB-V1 cytotox: inactive; SW480 rereplic: inconclusive; KB-3-1 tox: inactive; PINK1 modulator: inactive

How did O=C1/C(=C/c2ccc(O)c([N+](=O)[O-])c2)SC(=S)N1Cc1ccccc1 do in these assays?
MCF10A rerep: inconclusive; PTAP TSG101 blk: inactive; KB-V1 cytotox: inconclusive; SW480 rereplic: inactive; KB-3-1 tox: inconclusive; PINK1 modulator: 32µM

Results for CCCCC(C)Sc1nc2c([nH]1)c(=S)n(C)c(=O)n2C (centres undefined) ?
MCF10A rerep: inconclusive; PTAP TSG101 blk: inactive; KB-V1 cytotox: 4.1µM; SW480 rereplic: inactive; KB-3-1 tox: inconclusive; PINK1 modulator: inconclusive
